Experimental data reported in PubChem BioAssay (NCI).
Compounds without any hit were thinned out: in the full panel of roughly 83,000, 20% have a hit.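 For each line, cells grew in 96-well plates with the test compound present at a single concentration for 48 hours.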 Values without a mark were called inactive. Calls of active or inactive are those of the source. Rule for the calls: active = growth percent below 10; inactive = the rest.

Tests used:
Assay in all cases: NCI-60 one-dose screen, 48 h (100 = growth as untreated, 0 = no growth, -100 = all killed)
Settings in all cases: 10 µM unless noted
[1] = tested on: SK-MEL-2 melanoma
[2] = tested on: EKVX NSCLC
[3] = tested on: SN12C renal
[4] = tested on: UO-31 renal
[5] = tested on: TK-10 renal
[6] = tested on: ACHN renal
[7] = tested on: CAKI-1 renal
[8] = tested on: A498 renal
[9] = tested on: CCRF-CEM leukemia
[10] = tested on: MOLT-4 leukemia
[11] = tested on: RPMI-8226 leukemia
[12] = tested on: OVCAR-8 ovarian
[13] = tested on: OVCAR-5 ovarian
[14] = tested on: OVCAR-4 ovarian
[15] = tested on: SK-OV-3 ovarian
[16] = tested on: IGROV1 ovarian
[17] = tested on: OVCAR-3 ovarian
[18] = tested on: HS 578T breast
[19] = tested on: NCI/ADR-RES ovarian
[20] = tested on: SR leukemia

Row | Compound | growth [1] | growth [2] | growth [3] | growth [4] | growth [5] | growth [6] | growth [7] | growth [8] | growth [9] | growth [10] | growth [11] | growth [12] | growth [13] | growth [14] | growth [15] | growth [16] | growth [17] | growth [18] | growth [19] | growth [20]
1 | CN(C[C@H]1Cc2c(cccc2N2CCN(c3ncccn3)CC2)CN1)[C@H]1CCCc2cccnc21 | 68.8% | 37.7% | 39.9% | 16.9% | 38% | 35.5% | 33.5% | 58.1% | 22.4% | 27.9% | 27.1% | 30% | 52.8% | 52.9% | 39.5% | 37.1% | 34% | 73.1% | 9.46% (active) | 
2 | CN(C[C@H]1Cc2c(cccc2N2CCN(Cc3ccccn3)CC2)CN1)[C@H]1CCCc2cccnc21 | 73.2% | 54.8% | 53.5% | 20.1% | 58.7% | 43.2% | 42.8% | 65.9% | 41.2% | 41% | 64.5% | 42.7% | 71% | 72.6% | 51.2% | 49.2% | 64.9% | 92.2% | 28.1% | 
3 | CN(C)c1cccc2c(S(=O)(=O)/N=C(\N)Nc3nc4ccccc4s3)cccc12 | 15.3% | 71.3% | 88.4% | 56.8% | 91.4% | 84.2% | 54% | 74.5% | 69.1% | 60.6% | 62% | 70.6% | 84.2% | 82.4% | 46.6% | 51.7% | 8.44% (active) | 68% | 48% | 
4 | CC(C)(C)n1cc(-c2ccnc(NCCNS(=O)(=O)c3ccc(F)cc3)c2)c(-c2cccc(O)c2)n1 | 66.5% | 63% | 55.8% | 53.9% | 102% | 63% | 61.3% | 56.7% | 46.4% | 35.3% |  |  | 68.6% | 56.2% | 79.3% | 68.9% | 70.5% | 60.3% | 61.7% | 25.5%
5 | O=S(=O)(NCCCNc1nccc(-n2ccc3cccnc32)n1)c1cccc(C(F)(F)F)c1 | 107% | 101% | 108% | 104% | 102% | 105% | 94.6% | 112% | 102% | 97.3% |  | 105% | 101% | 101% | 112% | 107% | 112% | 100% | 101% | 103%
6 | COc1ccc(NC(=O)c2c(Nc3ccc(OC)cc3OC)n[nH]c2N)c(OC)c1 | 102% | 89.1% | 90% | 69.7% | 117% | 95% | 94.9% | 114% | 110% | 78.8% | 91% | 96.4% | 96.3% | 102% |  | 93.7% | 106% | 96% |  | 
7 | COc1ccc(-n2c(=O)sc3c(Cl)nc(C)nc32)c(OC)c1 | 99.4% | 75.9% | 81% | -23.2% (active) | 115% | 95.6% | -58.1% (active) | 91.1% | 55.9% | 78.2% | 106% | 56.9% | 92% | 101% | 83.8% | 28.8% | 68.8% | 93.9% | 101% | 
8 | CCCCCCCC/C=C/CCCCCCCC1=NC(C)(C)CN1C(C)(C)CO | 51.3% | 66.2% | 48.7% | 44.5% | 62.1% | 21.6% | 42.3% | 88.8% | 3.32% (active) | -22.6% (active) | -21.7% (active) | 37.1% | 65.1% | 42.5% | 70.3% | 1.53% (active) | 55.4% | 65.9% |  | 
9 | CCCCCCCCN(CCCCCCCC)CCCCCCNc1cc(OC)cc2cccnc12 | 105% | 87.4% | 63.4% | 55.2% | 118% | 91.4% | 72% | 110% | -59% (active) | 50% | 52.3% | 73.3% | 92.4% | 82.7% | 102% | 78.7% |  | 111% |  | 
10 | COc1ccc(/C=C/c2c(C(C)=O)c(C)nc3ccccc23)cc1 | 75.8% | 81.7% | 85.6% | 65.1% | 77.9% | 84.5% | 81.4% | 72.8% | 77.7% | 73.1% | 60.2% | 85.2% | 77% | 70.1% | 80.8% | 76.7% | 97.6% | 106% | 86.6% | 
11 | O=C(c1ccccc1)c1c(/C=C/c2ccccc2)c2ccccc2[nH]c1=O | 92.6% | 98.2% | 92.7% | 73.6% | 97.8% | 93.5% | 91.8% | 97.6% | 87.6% | 84.1% | 94.6% | 90.9% | 90.4% | 97.7% | 102% | 95.4% | 97.6% | 88.7% | 97.5% | 
12 | Cc1cc(N)n(S(=O)(=O)c2oc(-c3ccccc3)nc2C#N)n1 | 89.7% | 84.7% | 83.9% | 80.6% | 99.1% | 5.25% (active) | -49.4% (active) | 128% | 7.83% (active) | 0.904% (active) | 75.9% | 89.4% | 109% | 106% | 91.8% | 97.9% | 89.9% | 116% | 100% | 
13 | O=S(=O)(NCCCNc1nccc(-n2ccc3cccnc32)n1)c1ccc(Br)cc1 | 108% | 93% | 102% | 107% | 121% | 108% | 94.2% | 102% | 102% | 100% |  | 103% | 107% | 99.3% | 113% | 108% | 112% | 103% | 101% | 112%
14 | CCCCCCCC[C@@H](O)CC(=O)N[C@@H](CC(N)=O)C(=O)N[C@@H](CCC(N)=O)C(=O)N[C@@H](CC(=O)c1cc(C)cc(O)c1C(=O)c1c(O)cccc1O)CC(C)C | 51.9% | 61.1% | 25.4% | 63.2% | -6.12% (active) | 31.9% | 40.6% | -3.25% (active) | 11.6% | 14% | 10.9% | 47.6% | 39.9% | 41.1% | 63.4% | 15.1% | -3.89% (active) | 26.9% |  | 
15 | COc1ccc(Nc2[nH]n3c(=O)cc(-c4ccccc4)nc3c2C(=O)Nc2ccc(C)cc2)c(OC)c1 | 103% | 89.8% | 85.9% | 74.7% | 108% | 88.5% | 90.4% | 108% | 66.5% | 69.4% | 108% | 79.4% | 92% | 89.6% | 91.2% | 102% | 98.7% | 78.1% | 108% | 
16 | C=C1CCC2C(C)(CO)C(O)CCC2(C)C1C/C=C1/C(=O)OCC1Oc1ccccc1C (stereo not given) | 87.5% | 101% | 85.9% | 93% | 136% | 91.6% | 95.8% | 108% | 20.3% | 92.5% |  | 72.5% | 91.8% | 74.8% |  | 73.7% | 34.3% | 105% | 81.1% | 50.7%
17 | COc1ccc(Nc2[nH]n3c(=O)cc(C)nc3c2C(N)=O)c(OC)c1 | 94% | 101% | 96.6% | 87.5% | 88.2% | 96.8% | 90.2% | 86.1% | 101% | 116% | 102% | 97.4% | 113% | 99.2% | 88.3% | 107% | 106% | 99.2% | 103% | 
